Drawing on PubChem BioAssay (EPA / NIEHS), this text covers AC50 and outcome for seven compounds.

Active and inactive are the calls of the source. The calls were made as follows: active = hit-call score of the fitted dose curve at least 0.9, where 1 is the maximum; inactive = score below 0.9.

Read-out in experiment [1]: Vascular endothelial growth factor receptor 2 (Homo sapiens) (UniProt P35968)
Description: BSK_4H_VEGFRII: BioMAP Diversity Plus: 4H Assay for Vascular endothelial growth factor receptor 2 (VEGFR2) Biomarker Activity (AID 2283031).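 As to AC50: cell-surface VEGFR2 protein level quantified by ELISA.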 The note with it: primary human endothelial cells (HUVEC); actives raise or lower the signal. A digest of the protocol: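 In this multiplexed HUVEC system, biomarker ELISA was performed after 24 h chemical exposure. Parallel SRB staining (TCA fixation, 560 nm) tracked cytotoxicity; DMSO served as baseline.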

Read-out in experiment [2]: Human Leukocyte Antigen - DR isotype (HLADR), HLA-DRA (gene 3122)
Description: BSK_BE3C_HLADR: BioMAP Diversity Plus: BE3C Assay for Human Leukocyte Antigen - DR isotype (HLADR) Biomarker Activity (AID 2283032). Particulars: primary human bronchial epithelial cells; actives raise or lower the signal. A digest of the protocol: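 ELISA read-out of HLA-DR on human lung bronchial epithelial primary cells, measured 24 h post-dosing. Both increases and decreases were scored relative to DMSO vehicle.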

Read-out in experiment [3]: Vascular cell adhesion molecule 1 (VCAM1), VCAM1 (gene 7412)
Description: BSK_4H_VCAM1: BioMAP Diversity Plus: 4H Assay for Vascular cell adhesion molecule 1 (VCAM1) Biomarker Activity (AID 2283033).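 As to outcome: cell-surface VCAM-1 protein measured by ELISA.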 The note with it: primary human endothelial cells (HUVEC); actives raise or lower the signal. A digest of the protocol:
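ELISA read-out of VCAM-1 on human umbilical vein endothelium 24 hours after chemical dosing; gain or loss of signal was fitted relative to DMSO, with sulforhodamine B staining of parallel cultures flagging overt cytotoxicity.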

Read-out in experiment [4]: Interferon-gamma inducible Protein 10 (IP10), CXCL10 (gene 3627)
Description: BSK_BE3C_IP10: BioMAP Diversity Plus: BE3C Assay for Interferon-gamma inducible Protein 10 (IP10) Biomarker Activity (AID 2283034). The note with it: primary human bronchial epithelial cells; actives raise or lower the signal. A digest of the protocol:
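Chemical is dosed onto human lung bronchial epithelial primary cells, cultures are incubated 24 h, and IP-10 is then quantified by ELISA. Gain or loss of signal is fitted in both directions relative to DMSO.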

Read-out in experiment [5]: Monokine induced gamma interferon (MIG), CXCL9 (gene 4283)
Description: BSK_BE3C_MIG: BioMAP Diversity Plus: BE3C Assay for Monokine induced gamma interferon (MIG) Biomarker Activity (AID 2283035).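 As to outcome: MIG protein measured by ELISA in BE3C cultures after 24 h of dosing.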 The note with it: primary human bronchial epithelial cells; actives raise or lower the signal. A digest of the protocol:
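Primary human bronchial epithelial cells treated for 24 h; MIG levels measured by ELISA, fitted bidirectionally versus DMSO. Parallel SRB total-protein staining assessed cytotoxicity.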

Read-out in experiment [6]: Transforming growth factor beta 1 (TGFb1), TGFB1 (gene 7040)
Description: BSK_BE3C_TGFb1: BioMAP Diversity Plus: BE3C Assay for Transforming growth factor beta 1 (TGFb1) Biomarker Activity (AID 2283036;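 as to outcome: TGF-b1 protein level measured by ELISA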). The note with it: primary human bronchial epithelial cells; actives raise or lower the signal. In outline: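 Primary human lung bronchial epithelial cells; compound exposure 24 h; TGF-b1 by ELISA; bidirectional fit, DMSO baseline. Parallel SRB total-protein staining for cytotoxicity.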

Read-out in experiment [7]: Plasminogen activator inhibitor-1 (PAI1), SERPINE1 (gene 5054)
Description: BSK_BE3C_PAI1: BioMAP Diversity Plus: BE3C Assay for Plasminogen activator inhibitor-1 (PAI1) Biomarker Activity (AID 2283037). Particulars: primary human bronchial epithelial cells; actives raise or lower the signal. In outline: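 Primary human lung bronchial epithelial cells; chemical dosing; 24 h; PAI-1 measured by ELISA; bidirectional fit referenced to DMSO as negative control.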

Read-out in experiment [8]: urokinase plasminogen activator (uPA), PLAU (gene 5328)
Description: BSK_BE3C_uPA: BioMAP Diversity Plus: BE3C Assay for urokinase plasminogen activator (uPA) Biomarker Activity (AID 2283038).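 As to outcome: uPA protein level quantified by ELISA in cell cultures; uPA read one day after compound addition.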 The note with it: primary human bronchial epithelial cells; actives raise or lower the signal. In outline:
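Using confluent primary human lung bronchial epithelial cultures, we dosed chemicals, waited 24 h, then ran a uPA ELISA, fitting bidirectionally against DMSO.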

Read-out in experiment [9]: Urokinase-type plasminogen activator receptor (uPAR), PLAUR (gene 5329)
Description: BSK_BE3C_uPAR: BioMAP Diversity Plus: BE3C Assay for Urokinase-type plasminogen activator receptor (uPAR) Biomarker Activity (AID 2283039).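 As to outcome: cells exposed to compound for one day before measurement.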 The note with it: primary human bronchial epithelial cells; actives raise or lower the signal. In outline:
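Human bronchial epithelial primary cells; chemical exposure 24 h; uPAR by ELISA; bidirectional fit vs DMSO control.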

Read-out in experiment [10]: Interleukin-6 (IL6), IL6 (gene 3569)
Description: BSK_CASM3C_IL6: BioMAP Diversity Plus: CASM3C Assay for Interleukin-6 (IL6) Biomarker Activity for (AID 2283040). Particulars: primary human coronary artery smooth muscle cells; actives raise or lower the signal.

Read-out in experiment [11]: Tissue plasminogen activator (tPA), PLAT (gene 5327)
Description: BSK_BE3C_tPA: BioMAP Diversity Plus: BE3C Assay for Tissue plasminogen activator (tPA) Biomarker Activity (AID 2283041).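 As to outcome: tPA level quantified by ELISA one day after compound addition.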 Particulars: primary human bronchial epithelial cells; actives raise or lower the signal. In outline:
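Primary human lung bronchial epithelial cultures receive test chemical; after 24 h, tPA is quantified by ELISA, and gain or loss of signal is fitted bidirectionally relative to DMSO baseline.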

Read-out in experiment [12]: Interleukin-8 (IL8), CXCL8 (gene 3576)
Description: BSK_CASM3C_IL8: BioMAP Diversity Plus: CASM3C Assay for Interleukin-8 (IL8) Biomarker Activity (AID 2283042).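 Also: IL-8 protein level quantified by ELISA.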 Particulars: primary human coronary artery smooth muscle cells; actives raise or lower the signal.

Read-out in experiment [13]: Human Leukocyte Antigen - DR isotype (HLADR), HLA-DRA (gene 3122)
Description: BSK_CASM3C_HLADR: BioMAP Diversity Plus: CASM3C Assay for Human Leukocyte Antigen - DR isotype (HLADR) Biomarker Activity (AID 2283043).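 Also: cell-surface HLA-DR protein level quantified by ELISA.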 The note with it: primary human coronary artery smooth muscle cells; actives raise or lower the signal.

Read-out in experiment [14]: Macrophage colony-stimulating factor (MCSF), CSF1 (gene 1435)
Description: BSK_CASM3C_MCSF: BioMAP Diversity Plus: CASM3C Assay for Macrophage colony-stimulating factor (MCSF) Biomarker Activity (AID 2283044).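 Also: M-CSF protein amount quantified by ELISA after 24 h exposure.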 Particulars: primary human coronary artery smooth muscle cells; actives raise or lower the signal.

Read-out in experiment [15]: Low-density lipoprotein receptor (LDLR), LDLR (gene 3949)
Description: BSK_CASM3C_LDLR: BioMAP Diversity Plus: CASM3C Assay for Low-density lipoprotein receptor (LDLR) Biomarker Activity (AID 2283045).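 Also: LDLR protein level on the cell surface quantified by ELISA.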 The note with it: primary human coronary artery smooth muscle cells; actives raise or lower the signal.

Read-out in experiment [16]: Monocyte Chemoattractant Protein-1 (MCP1), CCL2 (gene 6347)
Description: BSK_CASM3C_MCP1: BioMAP Diversity Plus: CASM3C Assay for Monocyte Chemoattractant Protein-1 (MCP1) Biomarker Activity (AID 2283046).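 Also: MCP-1 level quantified by ELISA 24 h after dosing.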 The note with it: primary human coronary artery smooth muscle cells; actives raise or lower the signal.

Experiment [17] can be described thus: BSK_CASM3C_Proliferation: Cell Proliferation Assessment in the BioMAP Diversity Plus: CASM3C Assay (AID 2283047).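 Also: sulforhodamine B total protein stain as relative cell number at 560 nm; sub-confluent cells exposed 48 h before staining; fitted both ways against DMSO so gain or loss of cell number.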 Particulars: primary human coronary artery smooth muscle cells.
Read-out in experiment [18]: Monokine induced gamma interferon (MIG), CXCL9 (gene 4283)
Description: BSK_CASM3C_MIG: BioMAP Diversity Plus: CASM3C Assay for Monokine induced gamma interferon (MIG) Biomarker Activity (AID 2283048). Particulars: primary human coronary artery smooth muscle cells; actives raise or lower the signal.

Read-out in experiment [19]: serum amyloid A (SAA), SAA1 (gene 6288)
Description: BSK_CASM3C_SAA: BioMAP Diversity Plus: CASM3C Assay for serum amyloid A (SAA) Biomarker Activity (AID 2283049).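 Also: SAA protein level quantified by ELISA.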 The note with it: primary human coronary artery smooth muscle cells; actives raise or lower the signal.

The nature of experiment [20]: BSK_CASM3C_SRB: Viability Assessment in the BioMAP Diversity Plus: CASM3C Assay (AID 2283050).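 Also: total protein by SRB staining as cytotoxicity measure in parallel cultures.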 Particulars: primary human coronary artery smooth muscle cells.

The AC50 is the midpoint of the concentration-response curve, whichever way the signal moves. On to `C=CC(=O)OCC(CC)(COC(=O)C=C)COC(=O)C=C`, for which the AC50 in experiment [1] is 5.14 µM (active); in experiment [2], 3.18 µM (active); in experiment [3], 2.45 µM (active); in experiment [4], 4.45 µM (active); in experiment [5], 9.44 µM (active); in experiment [6] it was 6.86 µM (active). The AC50 in experiment [7] was 10.5 µM (active); in experiment [8], 4.96 µM (active); in [9], 7.24 µM (active); in experiment [10], 2.11 µM (active); in experiment [11], 5.46 µM (active); in experiment [12], 6.3 µM (active). The AC50 in [13] was 1.46 µM (active); in experiment [14] it was 1.98 µM (active); in experiment [16], 2.54 µM (active); in experiment [17], 2.84 µM (active); in [18], 2.82 µM (active); in experiment [19] it was 0.624 µM (active). Further, the AC50 in [20] is 2.21 µM (active). Besides, in experiment [15], the outcome was inactive.
`CCOP(=S)(S)OCC`: the result in [1], in experiment [2], in experiment [3], in [4], in [5] and in experiment [6] was inactive. For the same compound, the outcome in experiment [7], in experiment [8], in experiment [9], in experiment [10], in [11] and in [12] was inactive. For the same compound, the outcome in [13], in [14], in [15], in [16], in experiment [17] and in [18] was inactive. For the same compound, the outcome in [19] and in [20] was inactive.
In the case of `c1ccc(OP(Oc2ccccc2)Oc2ccccc2)cc1`, the outcome in [1], in experiment [2], in experiment [3], in [4], in experiment [5] and in experiment [6] was inactive. In addition, the result in [7], in [8], in [9], in [10], in experiment [11] and in [12] was inactive. The result in experiment [13], in [14], in experiment [15], in experiment [16], in [17] and in experiment [18] was inactive. The result in experiment [19] and in experiment [20] was inactive.
For `O=C(O)C(Cl)Cl`, the result in [1], in experiment [2], in experiment [3], in experiment [4], in experiment [5] and in [6] was inactive. Also, the outcome in [7], in experiment [8], in experiment [9], in experiment [10], in experiment [11] and in experiment [12] was inactive. The result in experiment [13], in experiment [14], in experiment [15], in experiment [16], in [17] and in experiment [18] was inactive. Further, the result in experiment [19] and in experiment [20] was inactive.
`COP(N)(=S)OC`: the outcome in [1], in experiment [2], in experiment [3], in experiment [4], in [5] and in experiment [6] was inactive. The result in [7], in [8], in experiment [9], in experiment [10], in [11] and in experiment [12] was inactive. In addition, the result in experiment [13], in experiment [14], in experiment [15], in [16], in [17] and in [18] was inactive. Also, the outcome in [19] and in [20] was inactive.
Take `Cc1c([N+](=O)[O-])cc2c(c1[N+](=O)[O-])C(C)(C)CC2(C)C`: the outcome in experiment [1], in experiment [3], in experiment [5], in experiment [8], in [10] and in [12] was inactive. Also, the outcome in experiment [16], in [17], in [18], in experiment [19] and in experiment [20] was inactive. For the same compound, the AC50 in [2] was 8.05 µM (active); in experiment [4], 20 µM (active); in experiment [6], 13.5 µM (active); in experiment [7], 5 µM (active); in experiment [9], 16.1 µM (active); in [11], 10.6 µM (active). Besides, the AC50 in experiment [13] is 1.74 µM (active); in [14] it was 0.378 µM (active); in [15], 5.44 µM (active).
For `CC(C)(C)OOC(C)(C)C`, the outcome in [1], in experiment [2], in [3], in experiment [4], in experiment [5] and in [6] was inactive. For the same compound, the result in experiment [7], in experiment [8], in experiment [9], in experiment [10], in experiment [11] and in [12] was inactive. For the same compound, the outcome in experiment [13], in experiment [14], in [15], in experiment [16], in [17] and in [18] was inactive. Moreover, the outcome in [19] and in experiment [20] was inactive.
